# High-throughput results: PubChem BioAssay, National Center for Advancing Translational Sciences (NCATS)
# PI4K2A inh: inhibitors of human PI4K2A | Q9BTU6 | purified PI4K2A, ADP-Glo luminescence, 1 h; active compounds read low | activity change, negative = inhibition, % at 76.9 µM | hit rate 0.13% among 420,000; in the data active = activity change below about -50%; inconclusive = mostly about -30% to -49%;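 also: -100% = wells without enzyme as full effect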
#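 ADP-Glo luminescence measured ADP generated by PI4K2A enzyme (4 ug/mL before mixing) with 1.2 mM PI substrate (pre-mix) and 300 microM ATP (pre-mix). Tris pH7.5 buffer with MgCl2, Triton X-100; 1 h reaction at ambient temperature.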
# GLS inhibitor: glutaminase GLS (human) inhibition; O94925; GLS enzymatic activity, qHTS titration; Potency, µM (top dose mostly 45.5 µM), inactives show at the highest dose activity change, negative = inhibition, actives largely listed as inhibitors; hit rate 0.21% among 410,000; also: potency is read from the fitted curve at half-maximal effect
#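 hKGA in 45 mM KH2PO4 (pH 8.2), 0.02% Tween-20 with compound, then 1mM L-Glutamine (stock as added) plus glutamate oxidase/HRP/Amplex red coupling mix. Fluorescence read initially and after 30 min at RT; signal change reflects glutamate formation.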
# USP1 inh: blocks the human USP1/UAF1 deubiquitinase complex; recombinant USP1/UAF1, Ub-Rhodamine cleavage fluorescence; Potency, µM (doses to about 57.1 µM), without a hit: at the top dose activity change, negative = inhibition, hits mostly inhibitors; hit rate 0.23% among 390,000; AID 743255; also: potency is read from the fitted curve at half-maximal effect; nearly all actives have a fitted effect of over 60% in size
# Target sequence (O94782 whole entry, looked up): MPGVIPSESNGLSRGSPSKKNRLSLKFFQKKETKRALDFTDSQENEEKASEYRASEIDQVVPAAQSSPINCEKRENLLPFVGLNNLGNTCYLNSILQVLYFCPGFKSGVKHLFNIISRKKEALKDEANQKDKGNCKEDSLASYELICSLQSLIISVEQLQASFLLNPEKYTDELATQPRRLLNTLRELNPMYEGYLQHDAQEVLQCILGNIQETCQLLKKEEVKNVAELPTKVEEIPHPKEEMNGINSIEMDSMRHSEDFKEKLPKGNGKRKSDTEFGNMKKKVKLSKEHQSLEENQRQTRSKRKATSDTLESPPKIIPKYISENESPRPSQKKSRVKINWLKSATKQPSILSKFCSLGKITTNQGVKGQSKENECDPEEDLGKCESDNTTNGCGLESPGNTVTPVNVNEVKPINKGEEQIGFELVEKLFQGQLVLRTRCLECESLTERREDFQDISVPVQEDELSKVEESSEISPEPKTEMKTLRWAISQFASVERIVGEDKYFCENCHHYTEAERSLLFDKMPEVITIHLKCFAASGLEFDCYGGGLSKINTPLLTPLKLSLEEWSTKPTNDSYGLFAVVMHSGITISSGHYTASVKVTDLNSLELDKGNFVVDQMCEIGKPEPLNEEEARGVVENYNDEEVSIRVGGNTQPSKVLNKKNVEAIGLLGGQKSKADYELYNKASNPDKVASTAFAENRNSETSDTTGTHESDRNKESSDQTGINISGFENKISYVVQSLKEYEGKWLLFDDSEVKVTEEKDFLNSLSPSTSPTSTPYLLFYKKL
#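 Step one: compound is pinned into 1nM USP1/UAF1 in HEPES pH 7.8 buffer with TCEP. Step two: 15 min room-temperature incubation. Step three: Ub-Rho (150nM final) starts cleavage, tracked by fluorescence over six one-minute reads.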
# Tb PGK inh: inhibitors of T. brucei phosphoglycerate kinase; P07378; AID 602233; PGK/GAPDH coupled, Kinase-Glo luminescence, 60 min; hit rate 0.043% among 380,000; Potency, µM (titrated, usually from 57.5 µM), for the others: at the highest dose activity change, negative = inhibition, most hits filed as inhibitors; also: potency is read from the fitted curve at half-maximal effect; nearly all actives have a fitted effect of over 60% in size
#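 Luminescent ATP detection (Kinase-Glo Plus) follows a 60-minute room-temperature incubation, with wells lacking PGK as controls. Buffer: 100 mM TEA (pH 7.6), 5 mM MgCl2, 0.01% Tween-20. Coupling enzyme GAPDH (100 nM final) supplies unstable 1,3-BPG in-well.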
# Starred values were filed as active, the others as inactive; i = inactive; ? = inconclusive; · = no result shown. A selection: hits, their analogues and other compounds. The true share with any hit is near 0.53%. Unless noted, calls follow the shape of the dose curve; as a rule, active = well fitted curve in the direction sought with a large enough effect; inconclusive = small, poorly fitted or top-dose-only effect, or another doubt; inactive = no such curve, though single readings can be large; an effect the other way counts as inactive or inconclusive. Unless noted, % is scaled to controls: 0 for no effect and ±100 for the full control effect.
SMILES,PI4K2A inh,GLS inhibitor,USP1 inh,Tb PGK inh
CCn1c(CCC(N)=O)nnc1SCC(=O)c1cc(C)n(C2CC2)c1C,-53.0*,-5.5%,-22.4%,i
CCN(CC)c1ccc(C(=C2C=CC(=[N+](CC)CC)C=C2)c2cc(S(=O)(=O)O)ccc2S(=O)(=O)[O-])cc1,-51.1*,·,·,·
O=C(O)c1ccc(N/N=C/c2ccc3nccnc3c2)cc1,-54.8*,-11.8%,-18.7%,?
CN=Cc1nc(-c2ccccc2)oc1O,-3.6,-1.9%,-4.1%,-11.7%
CCOC(=O)N1CCN(/C=C(\C#N)c2nc3ccccc3s2)CC1,-3.3,-2.8%,-18.9%,-7.2%
COC(=O)c1cc(C)nc2c1C(=O)C(=O)C=C2N1CCOCC1,-83.1*,-3.7%,1.26µM*,?
Cc1ccc(-n2nnc(-c3nccn3C)n2)cc1,-52.5*,-3.0%,-19.3%,?
O=C(N1CCCC1)n1ncc(-c2ccc(-c3ccccc3)cc2)n1,-7.5,·,·,·
N#C/C(=C\c1ccc(-c2cc(Cl)ccc2Cl)o1)C(=O)Nc1cccc2ncccc12,-52.8*,·,·,·
CCOC(=O)CN1C(=O)S/C(=C\c2ccc(-c3ccc(C(=O)O)c(Cl)c3)o2)C1=O,-5.3,?,-20.1%,?
Nc1ccc(/C=C/c2ccc(N)cc2S(=O)(=O)O)c(S(=O)(=O)O)c1,i,11.2µM*,·,·
CC(CSC(=O)c1ccccc1)C(=O)N1CC(Sc2ccccc2)CC1C(=O)O (stereo unspecified),·,3.4%,·,·
CCCCCCCC(=O)CC[C@H]1[C@@H](C/C=C/CCCC(=O)OC(C)C)[C@@H](O)C[C@H]1O,·,-3.7%,·,·
Cn1cc(C(c2ccccc2OCC(=O)O)c2cn(C)c3ccccc23)c2ccccc21,-6.8,14.1µM*,-6.9%,-1.1%
O=C1CC(C(=O)N2CCN(c3ccccc3O)CC2)CN1Cc1ccccc1 (stereo unspecified),0.1,5.01µM*,-7.0%,i
COc1cccc2c1C(=N)c1c(O)c3c(c(O)c1C2=O)CC(O)(C(C)=O)CC3OC1CC(N)C(O)C(C)O1 (stereo unspecified),?,35.9%,-25.7%,-21.7%
CC1(C)CC(=O)C(C(c2ccc(F)cc2)C2C(=O)CC(C)(C)CC2=O)C(=O)C1,-2.3,-1.4%,-16.7%,i
CC1(C)S[C@H]2C(NC(=O)[C@@H](N)c3ccc(O)cc3)C(=O)N2[C@@H]1C(=O)O (stereo partly specified),·,14.1µM*,·,·
CC(C)C(=O)N[C@H]1[C@H](O)CCC[C@]12C(=O)N(Cc1ccccc1)c1ccccc12,1.7,·,·,·
CO/N=C(\C(=O)N[C@@H]1C(=O)N2C(C(=O)[O-])=C(C[n+]3cccc4c3CCCC4)CS[C@H]12)c1csc(N)n1,·,6.31µM*,·,·
[O-][n+]1cccc(/C(Cl)=N/OC[C@@H](O)CN2CCCCC2)c1,1.9,·,·,·
O=[N+]([O-])c1cccc(N/N=C/c2cccc(O)c2O)c1,-7.9,7.94µM*,-7.9%,5.5%
C[C@@H]1CCN(C(=O)[C@H](CCCN=C(N)N)NS(=O)(=O)c2cccc3c2NC[C@H](C)C3)[C@@H](C(=O)O)C1,-1.0,·,·,·
C[C@]12CCC(=O)C=C1[C@@H]1C[C@@H]1[C@H]1[C@@H]3[C@@H]4C[C@@H]4[C@@]4(CCC(=O)O4)[C@@]3(C)CC[C@@H]12,-0.2,·,·,·
O=C1C(O)=C(O)C(=O)c2ccccc21,-50.5*,19.4%,15.8µM*,-10.3%
SMILES,PI4K2A inh,GLS inhibitor,USP1 inh,Tb PGK inh
COc1cc(/C=C/[N+](=O)[O-])ccc1OCc1cccc(C(=O)O)c1,-51.0*,17.9%,-5.9%,?
CSc1nc(SCC(=O)O)c2sc3nc(-c4ccccc4)c4c(c3c2n1)CCC4,0.7,14.1µM*,3.9%,?
NC(N)=NCCCC(N)C(=O)O (stereo unspecified),·,-6.2%,·,·
O=C(NC1(O)C(=O)c2ccccc2C1=O)c1c(Cl)cccc1Cl,?,-9.7%,28.2µM*,-14.9%
Cc1ccc(O)c(NC(=S)NC(=O)C(C)C)c1,-1.4,20µM*,-10.3%,4.1%
O=C(O)C1=CCC=CC1C(=O)O (stereo unspecified),-9.7,11.2µM*,35.2%,12.6µM*
CCC(C)C(N)C1=NC(C(=O)N[C@@H](CC(C)C)C(=O)N[C@H](CCC(=O)[O-])C(=O)N[C@H](C(=O)N[C@H]2CCCCNC(=O)[C@H](CC(N)=O)NC(=O)[C@@H](CC(=O)[O-])NC(=O)[C@H](Cc3cnc[nH]3)NC(=O)[C@@H](Cc3ccccc3)NC(=O)[C@H]([C@@H](C)CC)NC(=O)[C@@H](CCCN)NC2=O)[C@@H](C)CC)CS1.[Zn+2] (stereo partly specified),-3.5,?,-9.3%,28.2µM*
